According to the supplement of paper PMC4840960:

Tests used:
[1] = system: E18 rat cortical neuron-glia co-culture; assay: fiber score / MBP score (myelination specific beyond OL differentiation) (ratio); higher = more myelination-specific MBP alignment; details: treatment time: 8 days (DIV5-DIV13)
Procedure, shortened: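 Reported values are fiber score (continuous MBP fiber length per Olig2+ nucleus) divided by MBP score (thresholded MBP area × intensity per Olig2+ nucleus). They come from primary E18 rat cortical co-cultures treated with library compounds at 1 or 5 µM in myelination medium from DIV5 to DIV13, then fixed in 4 % paraformaldehyde, immunostained for MBP and Olig2 with DAPI, and analysed over four 10X fields per well in duplicate wells.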

[2] = system: E18 rat cortical neuron-glia co-culture; assay: myelination (MBP fiber length per Olig2+ nucleus), % of 1 µM DAPT response (DMSO = 0) (% of DAPT); higher = more myelination, active = 50 or more; details: treatment time: 8 days (DIV5-DIV13)
Procedure, shortened: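 Rat cortical co-cultures from E18 tissue were dissociated with papain and plated at 20,000 cells/well on 96-well plates coated with poly-d-lysine/laminin. From DIV5 to DIV13, library compounds were added at 1 or 5 µM in myelination medium. After fixation in 4 % paraformaldehyde, cultures were immunostained for MBP and Olig2 and counterstained with DAPI, and four 10X fields were analysed in each of duplicate wells. The myelination value is the length of continuous straight MBP fibers per Olig2+ nucleus, normalised so that 0.1 % DMSO is 0 and a 1 µM positive control is 100.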

Compound | fiber score / MBP score ([1]; 1 µM) | fiber score / MBP score ([1]; 5 µM) | myelination ([2]; 1 µM) | myelination ([2]; 5 µM)
Cc1ccsc1C(=CCCN1CCC[C@@H](C(=O)O)C1)c1sccc1C [Tiagabine] | 0.656 | 0.716 | -23.8 (inactive) | -16.6 (inactive)
CCCc1nc2c(C)cc(-c3nc4ccccc4n3C)cc2n1Cc1ccc(-c2ccccc2C(=O)O)cc1 [Telmisartan] | 0.729 | 0.799 | -7.37 (inactive) | 2.94 (inactive)
CC1Cc2ccccc2N1NC(=O)c1ccc(Cl)c(S(N)(=O)=O)c1 (stereo not given) [Indapamide] | 0.911 | 1.31 | -4.93 (inactive) | 6.67 (inactive)
CN1CCc2cc(Cl)c(O)cc2C(c2ccccc2)C1 (stereo not given) | 0.959 | 0.975 | -8.8 (inactive) | -9.82 (inactive)
C[n+]1ccccc1C=NO [Pralidoxime] | 0.884 | 1.12 | -7.49 (inactive) | 1.41 (inactive)
CCOC(=O)[C@@]1(CCCCCCOc2ccc(Cl)cc2)CO1 [Etomoxir] | 0.693 | 0.645 | -31 (inactive) | -26.2 (inactive)
NS(=O)(=O)c1cc(C2(O)NC(=O)c3ccccc32)ccc1Cl (stereo not given) [Chlorthalidone] | 1.29 | 1.09 | 18.9 (inactive) | 7.87 (inactive)
Nc1nc(N)nc(-c2cc(Cl)ccc2Cl)n1 [Irsogladine] | 0.913 | 0.877 | -14.2 (inactive) | -20.9 (inactive)
CC(C)NCC(O)c1ccc(NS(C)(=O)=O)cc1 (stereo not given) [Sotalol] | 0.726 | 0.499 | -33.5 (inactive) | -60.5 (inactive)
O=C1N(c2ccccc2)c2ccccc2C1(Cc1ccncc1)Cc1ccncc1 [Linopirdine] | 0.779 | 0.73 | -4.06 (inactive) | -12 (inactive)
